# Assay results from PubChem BioAssay (Tox21).
# Results filed as inconclusive are left out. Where a call stands in place of a potency, no number is given. Active and inactive are the calls of the source. Unless noted, calls come from the whole dose curve; as a rule, active = well fitted curve in the direction sought with a large enough effect in the repeat runs; inconclusive = weak or mixed curves; inactive = no such curve, though single readings can be large; an effect the other way counts as inactive or inconclusive.
# Tests used:
# [1] = qHTS assay for small molecules that induce genotoxicity in human embryonic kidney cells expressing luciferase-tagged ATAD5 (AID 651632); note: nearly all actives have a fitted effect of over 15% in size; note: potency is the fitted concentration of half-maximal effect
# Method in brief: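 Luminescence read-out: after 16 hr compound exposure at 37C, ATAD5-luciferase HEK293T cells received Amplite, 30 min RT, then CCD imaging. A rise in signal marks genotoxic stress.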
# [2] = qHTS assay for small molecule agonists of the p53 signaling pathway - cell viability (AID 651633; calls by dose curve; note: nearly all actives have a fitted effect of over 30% in size; note: potency is the fitted concentration of half-maximal effect)
# Method in brief: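 p53RE-bla cells, seeded at 4,000 per well and rested 5 h at 37 C/5% CO2, received compounds in DMSO for 16 h at 37 C. CellTiter-Glo was then added, and luminescence was read after 30 min at room temperature to gauge cytotoxicity.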
# [3] = qHTS assay for small molecule disruptors of the mitochondrial membrane potential - cell viability (AID 720634; calls by dose curve; note: nearly all actives have a fitted effect of over 20% in size; note: potency is the fitted concentration of half-maximal effect)
# Method in brief: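 Luminescence from CellTiter-Glo (ATP content) gave viability in HepG2 cells, read in the same wells as the MMP dye assay after 1 hr compound exposure at 37 C.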
# [4] = qHTS assay to test for compound auto fluorescence at 590 nm (red) in HepG2 cells (AID 720674); note: potency is the fitted concentration of half-maximal effect
# Method in brief: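 Compound auto-fluorescence is scored relative to Rose Bengal sodium, measured at 540/590 nm in live HepG2 cultures after 1 hr compound contact (37 C, 5% CO2).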
# [5] = qHTS assay to test for compound auto fluorescence at 535 nm (green) in HepG2 cells (AID 720675); note: potency is the fitted concentration of half-maximal effect
# [6] = qHTS assay to test for compound auto fluorescence at 460 nm (blue) in HEK293 cells (AID 720678)
# Method in brief: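 Blue-channel (Ex/Em 405/460 nm) intensity measured in HEK293 cultures after overnight compound exposure at 37C; signal expressed relative to triamterene. Cells plated 2,000 per well in 10% dialyzed FBS medium and allowed 4-5 hr to attach.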
# [7] = qHTS assay to test for compound auto fluorescence at 590 nm (red) in HEK293 cells (AID 720679); note: potency is the fitted concentration of half-maximal effect
# Method in brief: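 Red-channel autofluorescence (Ex/Em 540/590 nm; Rose Bengal sodium reference) was measured after overnight 37C, 5% CO2 exposure of attached HEK293 cells, 2,000 per well in medium with 10% dialyzed FBS.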
# [8] = qHTS assay for small molecule disruptors of the mitochondrial membrane potential (AID 720635); note: potency is the fitted concentration of half-maximal effect
# Method in brief: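 HepG2 cells (2,000/well) attached overnight at 37C, then took compound for 1 hr at 37C, 5% CO2. Mito-MPS dye was added for 30 min; fluorescence was read at 490/535 nm (monomers) and 540/590 nm (aggregates).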
# [9] = qHTS assay for small molecules that induce genotoxicity in human embryonic kidney cells expressing luciferase-tagged ATAD5 - cell viability (AID 651634; calls by dose curve; note: nearly all actives have a fitted effect of over 25% in size; note: potency is the fitted concentration of half-maximal effect)
# Method in brief: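 HEK293T ATAD5-luc cells, 2,000/well; compound 15.5 hr, 37C/5% CO2; CellTiter-Fluor 30 min, 37C; fluorescence read.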
# Tags give direction and shape of the fitted curve or compound fluorescence and quenching.
Structure (SMILES),Potency [1],Potency [2],Potency [3],Potency [4],Potency [5],Potency [6],Potency [7],Potency [8],Potency [9]
CC1(C)C(\C=C/C=C\C=C/C=C2/N(CCCCS(=O)(=O)O)c3ccc4ccccc4c3C2(C)C)=[N+](CCCCS(=O)(=O)[O-])c2ccc3ccccc3c21,inactive,inactive,inactive,inactive,inactive,inactive,,,
COc1cc(Br)c(C[N+]2(CCOCCC3CCC4CC3C4(C)C)CCOCC2)cc1OC (stereo not given),inactive,inactive,inactive,inactive,inactive,inactive,inactive,,
CO[C@H]1C[C@H](O[C@H]2[C@H](C)O[C@@H](O[C@@H]3/C(C)=C/C[C@@H]4C[C@@H](C[C@]5(C=C[C@H](C)[C@@H](C6CCCCC6)O5)O4)OC(=O)[C@@H]4C=C(C)[C@@H](O)[C@H]5OC/C(=C\C=C\[C@@H]3C)[C@]54O)C[C@@H]2OC)O[C@@H](C)[C@@H]1O,inactive,6.68 µM (active),,inactive,inactive,inactive,inactive,11.9 µM (active),
CN1CCN(C(c2ccccc2)c2ccc(Cl)cc2)CC1 (stereo not given),inactive,inactive,inactive,inactive,inactive,inactive,inactive,,
C=C[C@]1(C)C[C@@H](OC(=O)CSC(C)(C)CNC(=O)[C@H](N)C(C)C)[C@]2(C)[C@H](C)CC[C@]3(CCC(=O)[C@H]32)[C@@H](C)[C@@H]1O,inactive,inactive,inactive,inactive,inactive,inactive,inactive,,
NC[C@@H]1O[C@H](O[C@H]2[C@@H](O)[C@H](O[C@@H]3[C@@H](O)[C@H](N)C[C@H](N)[C@H]3O[C@H]3O[C@H](CN)[C@@H](O)[C@H](O)[C@H]3N)O[C@@H]2CO)[C@H](N)[C@@H](O)[C@@H]1O,inactive,inactive,inactive,inactive,inactive,inactive,inactive,inactive,
C/C1=C2N=C(/C=C3N=C(/C(C)=C4\[N-][C@@](C)([C@@H]5N=C1[C@](C)(CCC(=O)NCC(C)OP(=O)(O)O[C@H]1[C@@H](O)[C@@H](n6cnc7cc(C)c(C)cc76)O[C@@H]1CO)[C@H]5CC(N)=O)[C@@](C)(CC(N)=O)[C@@H]4CCC(N)=O)[C@@](C)(CC(N)=O)[C@@H]\3CCC(N)=O)C(C)(C)[C@@H]/2CCC(N)=O.CC(=O)O.[Co] (stereo not given in full),inactive,inactive,inactive,inactive,,inactive,inactive,,
COC(=O)C1=C(C#N)NC(C)=C(C(=O)OC(C)C)C1c1cccc([N+](=O)[O-])c1 (stereo not given),inactive,inactive,11.9 µM (active),inactive,inactive,inactive,inactive,19.7 µM (active),
CSc1nc2cc(Oc3cccc(Cl)c3Cl)c(Cl)cc2[nH]1,inactive,10.6 µM (active),2.11 µM (active),inactive,inactive,inactive,inactive,1.68 µM (active),
CCCCCCCCCCCCCCCCOCCOCCOCCOCCOCCOCCOCCOCCOCCOCCOCCOCCOCCOCCOCCOCCOCCOCCOCCOCCO,inactive,6.68 µM (active),,inactive,inactive,inactive,inactive,23.7 µM (active),
N#CC(c1ccc(Cl)cc1)c1c(Cl)cc(-n2ncc(=O)[nH]c2=O)cc1Cl (stereo not given),inactive,23.7 µM (active),,inactive,inactive,inactive,inactive,8.41 µM (active),
CC1(C)S[C@@H]2[C@H](NC(=O)C(N)c3ccccc3)C(=O)N2[C@H]1C(=O)OC1OC(=O)c2ccccc21 (stereo not given in full),inactive,inactive,inactive,inactive,inactive,inactive,inactive,,
CN=C(NC)NCc1ccccc1,inactive,inactive,inactive,inactive,inactive,inactive,inactive,inactive,
COc1ccc(C2NC(=S)N3C(c4ccc(OC)c(OC)c4)NC(=S)N23)cc1OC (stereo not given),inactive,,inactive,inactive,inactive,inactive,inactive,inactive,inactive
CN1CCCC(CN2c3ccccc3Sc3ccccc32)C1 (stereo not given),inactive,inactive,inactive,inactive,inactive,inactive,inactive,,
CN[C@H]1CCc2cc(OC)c(OC)c(OC)c2-c2ccc(OC)c(=O)cc21,237 nM (active),inactive,inactive,inactive,inactive,inactive,inactive,0.335 µM (active),
CCCCCCCN(CC)CCCC(O)c1ccc(NS(C)(=O)=O)cc1 (stereo not given),inactive,inactive,,inactive,,inactive,inactive,,
C[C@@H]1CCC2[C@@H](C)[C@@H](O)O[C@@H]3O[C@@]4(C)CC[C@@H]1[C@@]23OO4 (stereo not given in full),inactive,,inactive,inactive,inactive,inactive,inactive,inactive,13.3 µM (active)
CCC[C@@H]1C[C@@H](C(=O)N[C@@H]([C@H]2O[C@H](SC)[C@H](O)[C@@H](O)[C@H]2O)[C@H](C)Cl)N(C)C1,inactive,,inactive,inactive,inactive,inactive,inactive,inactive,inactive
C=C1C(=C/C=C2\CCC[C@]3(C)[C@@H]([C@H](C)CCCC(C)(C)O)CC[C@@H]23)C[C@@H](O)C[C@@H]1O,inactive,21.1 µM (active),inactive,inactive,inactive,inactive,inactive,10.6 µM (active),
O=C(Nc1ccc(Br)cc1)c1cc(Br)c(Br)s1,inactive,29.8 µM (active),3.35 µM (active),inactive,inactive,inactive,inactive,0.668 µM (active),
O=C(O)CN(CC(=O)O)CC1=CC2C(=CC1=O)Oc1cc(O)c(CN(CC(=O)O)CC(=O)O)cc1C21OC(=O)c2ccccc21 (stereo not given),inactive,inactive,inactive,,10 µM (active),inactive,,,

Structure (SMILES),Potency [1],Potency [2],Potency [3],Potency [4],Potency [5],Potency [6],Potency [7],Potency [8],Potency [9]
OCC(S)CS (stereo not given),inactive,26.6 µM (active),,inactive,inactive,inactive,inactive,inactive,
COC(=O)C1=C(C)NC(C)=C(C(=O)O[C@H]2CCN(Cc3ccccc3)C2)[C@H]1c1cccc([N+](=O)[O-])c1,inactive,inactive,inactive,inactive,inactive,inactive,inactive,,
C=C1CC[C@H](O)CC1=C/C=C1\CCC[C@]2(C)[C@@H]([C@H](C)CC[C@@H](O)C(C)(C)O)CC[C@@H]12,inactive,21.1 µM (active),inactive,inactive,inactive,inactive,inactive,11.9 µM (active),
CCCCC[C@H](O)/C=C/[C@@H]1[C@H]2C/C(=C/CCCC(=O)O)O[C@H]2C[C@H]1O,inactive,inactive,inactive,inactive,inactive,inactive,inactive,inactive,
CCC[C@@]1(CCc2ccccc2)CC(O)=C([C@H](CC)c2cccc(NS(=O)(=O)c3ccc(C(F)(F)F)cn3)c2)C(=O)O1,inactive,,inactive,inactive,inactive,inactive,inactive,23.7 µM (active),inactive
CC1(C)S[C@@H]2[C@H](NC(=O)[C@H](NC(=O)N3CCN(S(C)(=O)=O)C3=O)c3ccccc3)C(=O)N2[C@H]1C(=O)O,inactive,,inactive,inactive,inactive,inactive,inactive,inactive,inactive
CC(CN(C)C)CN1c2ccccc2Sc2ccc(C(F)(F)F)cc21 (stereo not given),inactive,,inactive,inactive,inactive,inactive,,,
CC[C@]1(O)CC2CN(CCc3c([nH]c4ccccc34)[C@@](C(=O)OC)(c3cc4c(cc3OC)N(C)[C@H]3[C@@](O)(C(N)=O)[C@H](O)[C@]5(CC)C=CCN6CC[C@]43[C@@H]65)C2)C1 (stereo not given in full),3350 nM (active),,inactive,inactive,,inactive,inactive,10.6 µM (active),0.531 µM (active)
CCC(=O)c1ccc2c(c1)N(CCCN1CCN(CCO)CC1)c1ccccc1S2,inactive,,inactive,inactive,inactive,inactive,inactive,,26.6 µM (active)
CCCCCCCCCCCCCCCCCC[N+](C)(C)CCC[Si](OC)(OC)OC,inactive,,inactive,inactive,inactive,inactive,inactive,,inactive
O=C(O)c1c(Cl)c(Cl)c(Cl)c(Cl)c1-c1c2cc(I)c(=O)c(I)c-2oc2c(I)c(O)c(I)cc12,inactive,,inactive,11.2 µM (active),inactive,inactive,11.2 µM [fluorescent] (active),,26.6 µM (active)
O=C(O)c1cc(N=Nc2ccc(O)c(C(=O)O)c2)ccc1O,inactive,,inactive,inactive,inactive,inactive,inactive,inactive,inactive
C=Cc1c(C)c2cc3nc(cc4[nH]c(cc5nc(cc1[nH]2)C(C)=C5CCC(=O)OC)c(CCC(=O)O)c4C)[C@@]1(C)C3=CC=C(C(=O)OC)[C@H]1C(=O)OC,inactive,,inactive,inactive,,inactive,inactive,1.88 µM (active),
C#C[C@]1(O)CC[C@H]2[C@@H]3CCC4=C(CCC(=O)C4)[C@H]3CC[C@@]21C,inactive,,inactive,inactive,inactive,inactive,inactive,,inactive
[O]=[Bi][O][Bi]=[O],,inactive,inactive,inactive,inactive,inactive,inactive,inactive,inactive
CCOc1ccc(N=Nc2ccc(N)cc2N)cc1,,inactive,11.9 µM (active),inactive,inactive,inactive,,1.68 µM (active),2.37 µM (active)
Cc1cccc(C)c1Nc1ncccc1C(=O)O,,inactive,inactive,inactive,inactive,inactive,inactive,23.7 µM (active),inactive
CN1CCN(CCCN2c3ccccc3Sc3ccccc32)CC1,inactive,,,inactive,inactive,inactive,inactive,,inactive
O=C1CSC2(CCN(CCCN3c4ccccc4Sc4ccc(Cl)cc43)CC2)N1,inactive,,inactive,inactive,inactive,inactive,inactive,,
CCCCC[C@H](O)/C=C/[C@H]1[C@H](O)CC(=O)[C@@H]1CCCCCCC(=O)O,inactive,,inactive,inactive,inactive,inactive,inactive,,inactive
CCCCCCC(=O)O[C@H]1CC[C@H]2[C@@H]3CCc4cc(O)ccc4[C@H]3CC[C@]12C,inactive,,inactive,inactive,inactive,inactive,inactive,11.9 µM (active),inactive
CC(=O)[C@@]1(O)CC[C@H]2[C@@H]3C=C(Cl)C4=CC(=O)CC[C@]4(C)[C@H]3CC[C@@]21C,inactive,,inactive,inactive,inactive,inactive,inactive,,inactive
